Experimental findings from the supplement of paper PMC4840960 are described below.

The test system of assay [1] is E18 rat cortical neuron-glia co-culture. Nature of the assay: fiber score / MBP score (myelination specific beyond OL differentiation) (ratio); higher = more myelination-specific MBP alignment. The settings on record: treatment time: 8 days (DIV5-DIV13). In a few lines: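 Papain-dissociated primary E18 rat cortical co-cultures, plated at 20,000 cells/well on poly-d-lysine/laminin 96-well plates, were exposed to library compounds at 1 or 5 µM in myelination medium between DIV5 and DIV13. Following fixation in 4 % paraformaldehyde, cultures were stained for MBP, Olig2 and DAPI, and four 10X fields per well were analysed in duplicate wells. Values are the ratio of fiber score (continuous MBP fiber length per Olig2+ nucleus) to MBP score (thresholded MBP area × intensity per Olig2+ nucleus).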

Assay [2] has the same test system. As to the kind of experiment: myelination (MBP fiber length per Olig2+ nucleus), % of 1 µM DAPT response (DMSO = 0) (% of DAPT); higher = more myelination, active = 50 or more. The settings on record: treatment time: 8 days (DIV5-DIV13). The method, boiled down: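 Myelination, expressed as continuous straight MBP fiber length per Olig2+ nucleus, was normalised to 0.1 % DMSO as 0 and a 1 µM positive control as 100. The cultures were primary E18 rat cortical co-cultures dissociated with papain and plated at 20,000 cells/well on poly-d-lysine/laminin-coated 96-well plates. They received library compounds at 1 or 5 µM in myelination medium between DIV5 and DIV13. Analysis covered four 10X fields per well in duplicate wells after 4 % paraformaldehyde fixation and immunostaining for MBP and Olig2 with DAPI.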

Where a name gives a salt, the structure may show the parent alone.

On to `O=C(O)c1cc(=O)c2c(OCC(O)COc3cccc4oc(C(=O)O)cc(=O)c34)cccc2o1` [Cromolyn Sodium], for which the “fiber score / MBP score” value in assay [1] (1 µM) was 0.501; in assay [1] (5 µM), 0.409. Also, the myelination was -7.17 (inactive) in assay [2] (1 µM) and -12.9 (inactive) in assay [2] (5 µM).

Turning to `CCc1cccc2c3c([nH]c12)C(CC)(CC(=O)O)OCC3` (stereo not given) [Etodolac], the “fiber score / MBP score” value in assay [1] (1 µM) amounted to 0.706; in assay [1] (5 µM), 1.38. In addition, the myelination in assay [2] (1 µM) was -10.5 (inactive); in assay [2] (5 µM), 16.1 (inactive).

Regarding `Oc1ncnc2[nH]ncc12` [Allopurinol], the “fiber score / MBP score” value worked out at 1.01 in assay [1] (1 µM) and 0.903 in assay [1] (5 µM). In addition, the myelination was 6.93 (inactive) in assay [2] (1 µM) and -0.27 (inactive) in assay [2] (5 µM).

Consider `CC[C@H]1OC(=O)[C@H](C)[C@@H](O[C@H]2C[C@@](C)(OC)[C@@H](O)[C@H](C)O2)[C@H](C)[C@@H](O[C@@H]2O[C@H](C)C[C@H](N(C)C)[C@H]2O)[C@](C)(O)C[C@@H](C)CN(C)[C@H](C)[C@@H](O)[C@]1(C)O` [Azithromycin], for which the “fiber score / MBP score” value in assay [1] (1 µM) is 0.707; in assay [1] (5 µM) it was 0.488. Besides, the myelination in assay [2] (1 µM) was -7.57 (inactive); in assay [2] (5 µM), -11.8 (inactive).

`CC(C)NCC(O)c1ccc(O)c(O)c1` (stereo not given) [Isoproterenol]: the “fiber score / MBP score” value in assay [1] (1 µM) stood at 0.965; in assay [1] (5 µM) it was 0.931. The myelination in assay [2] (1 µM) was 13.7 (inactive); in assay [2] (5 µM), 10.5 (inactive).

As for `COc1ccc(CN2CCN(C(c3ccc(F)cc3)c3ccc(F)cc3)CC2)c(OC)c1OC` [Lomerizine], the “fiber score / MBP score” value in assay [1] (1 µM) turned out to be 1.05; in assay [1] (5 µM) it was 0.643. Also, the myelination in assay [2] (1 µM) was 14.1 (inactive); in assay [2] (5 µM), -23.5 (inactive).

`Nc1ccc(O)c(C(=O)O)c1` [Mesalamine]: the “fiber score / MBP score” value in assay [1] (1 µM) is 0.748; in assay [1] (5 µM) it was 0.63. Moreover, the myelination in assay [2] (1 µM) was -20.4 (inactive); in assay [2] (5 µM), -28.3 (inactive).

For the compound `COC(=O)C1=C(C)NC(C)=C(C(=O)OC(C)C)C1c1cccc2nonc12` (stereo not given) [Isradipine], the “fiber score / MBP score” value in assay [1] (1 µM) amounted to 0.618; in assay [1] (5 µM) it was 0.922. Moreover, the myelination in assay [2] (1 µM) was -16.2 (inactive); in assay [2] (5 µM), 34.9 (inactive).

For `CN(C)CCCN1c2ccccc2CCc2ccc(Cl)cc21` [Clomipramine], the entries for the “fiber score / MBP score” value in assay [1] (1 µM) and in assay [1] (5 µM) were 1.05 and 0.899, respectively. Besides, the myelination is -10.8 (inactive) in assay [2] (1 µM) and -23 (inactive) in assay [2] (5 µM).

Turning to `CC1(C)C[C@@H]1C(=O)N/C(=C\CCCCSC[C@H](N)C(=O)O)C(=O)O` [Cilastatin], the entries for the “fiber score / MBP score” value in assay [1] (1 µM) and in assay [1] (5 µM) were 0.833 and 0.756, respectively. The myelination is -11.5 (inactive) in assay [2] (1 µM) and -15.2 (inactive) in assay [2] (5 µM).

In the case of `CC(N)C12CC3CC(CC(C3)C1)C2` (stereo not given) [Rimantadine], the “fiber score / MBP score” value was 0.962 in assay [1] (1 µM) and 0.737 in assay [1] (5 µM). Besides, the myelination in assay [2] (1 µM) is 28.7 (inactive); in assay [2] (5 µM), 62.2.

Consider `CC(C)OC(=O)C(C)(C)Oc1ccc(C(=O)c2ccc(Cl)cc2)cc1` [Fenofibrate], for which the “fiber score / MBP score” value in assay [1] (1 µM) is 0.901; in assay [1] (5 µM), 0.661. Besides, the myelination in assay [2] (1 µM) was -0.815 (inactive); in assay [2] (5 µM) it was 21.8 (inactive).

Turning to `CN1CCN2c3ncccc3Cc3ccccc3C2C1` (stereo not given) [Remergil], the “fiber score / MBP score” value in assay [1] (1 µM) worked out at 0.819; in assay [1] (5 µM) it was 0.663. Also, the myelination in assay [2] (1 µM) is 4.96 (inactive); in assay [2] (5 µM), -19.4 (inactive).

Consider `COc1c2occc2cc2ccc(=O)oc12` [Methoxsalen], for which the “fiber score / MBP score” value in assay [1] (1 µM) was 0.488; in assay [1] (5 µM) it was 0.29. In addition, the myelination is -11.8 (inactive) in assay [2] (1 µM) and -16.1 (inactive) in assay [2] (5 µM).

Turning to `COc1cc(CNC(=O)CCCC/C=C\C(C)C)ccc1O` [Zucapsaicin], the “fiber score / MBP score” value in assay [1] (1 µM) was 0.875; in assay [1] (5 µM) it was 1.51. The myelination in assay [2] (1 µM) was -19.7 (inactive); in assay [2] (5 µM) it was 98.2 (active).

As to `CCN(Cc1ccncc1)C(=O)C(CO)c1ccccc1` (stereo not given) [Tropicamide], the results for the “fiber score / MBP score” value in assay [1] (1 µM) and in assay [1] (5 µM) were 0.511 and 0.747, respectively. Moreover, the myelination was -22.3 (inactive) in assay [2] (1 µM) and -16.2 (inactive) in assay [2] (5 µM).

Consider `CC(C)C(=O)Nc1ccc([N+](=O)[O-])c(C(F)(F)F)c1` [Flutamide], for which the “fiber score / MBP score” value is 0.826 in assay [1] (1 µM) and 0.938 in assay [1] (5 µM). In addition, the myelination in assay [2] (1 µM) was -7.82 (inactive); in assay [2] (5 µM), 5.48 (inactive).

In the case of `C[C@]12CC[C@@H]3c4ccc(OS(=O)(=O)O)cc4CC[C@H]3[C@@H]1CCC2=O` [Estrone sulfate], the “fiber score / MBP score” value in assay [1] (1 µM) was 1.04; in assay [1] (5 µM), 1.16. Besides, the myelination is 3.23 (inactive) in assay [2] (1 µM) and 5.79 (inactive) in assay [2] (5 µM).

In the case of `O=C(O)COCCN1CCN(C(c2ccccc2)c2ccc(Cl)cc2)CC1` (stereo not given) [Cetirizine], the results for the “fiber score / MBP score” value in assay [1] (1 µM) and in assay [1] (5 µM) were 0.908 and 1.11, respectively. The myelination in assay [2] (1 µM) was -5.85 (inactive); in assay [2] (5 µM), -4.35 (inactive).

On to `C[C@H]1c2cccc(O)c2C(=O)C2=C(O)[C@]3(O)C(=O)C(C(N)=O)=C(O)[C@@H](N(C)C)[C@@H]3[C@@H](O)[C@@H]21` [Doxycycline], for which the “fiber score / MBP score” value in assay [1] (1 µM) worked out at 0.798; in assay [1] (5 µM), 0.815. For the same compound, the values for the myelination in assay [2] (1 µM) and in assay [2] (5 µM) were -18.2 (inactive) and -0.977 (inactive), respectively.

Consider `CNC(=N)NCCC[C@H](N)C(=O)O`, for which the “fiber score / MBP score” value in assay [1] (1 µM) amounted to 0.684; in assay [1] (5 µM), 0.854. In addition, the myelination in assay [2] (1 µM) is -37.1 (inactive); in assay [2] (5 µM), -9.76 (inactive).

In the case of `Cc1[nH]cnc1CN1CCc2c(c3ccccc3n2C)C1=O` [Alosetron], the “fiber score / MBP score” value was determined as 0.768 in assay [1] (1 µM) and 0.974 in assay [1] (5 µM). Also, the myelination in assay [2] (1 µM) was -18.2 (inactive); in assay [2] (5 µM), -2.39 (inactive).

Turning to `NS(=O)(=O)c1cc2c(cc1Cl)N=CNS2(=O)=O` [Chlorothiazide], the entries for the “fiber score / MBP score” value in assay [1] (1 µM) and in assay [1] (5 µM) were 1.05 and 0.841, respectively. Moreover, the myelination is 3.67 (inactive) in assay [2] (1 µM) and 6.93 (inactive) in assay [2] (5 µM).

Turning to `CN(C)CCC=C1c2ccccc2CCc2ccccc21` [Amitriptyline], the “fiber score / MBP score” value in assay [1] (1 µM) came to 0.785; in assay [1] (5 µM), 1.22. The results for the myelination in assay [2] (1 µM) and in assay [2] (5 µM) were -0.648 (inactive) and 30.2 (inactive), respectively.

As to `CC(C)(C)NC(=O)[C@H]1CC[C@H]2[C@@H]3CC[C@H]4NC(=O)C=C[C@]4(C)[C@H]3CC[C@]12C` [Finasteride], the results for the “fiber score / MBP score” value in assay [1] (1 µM) and in assay [1] (5 µM) were 0.7 and 0.898, respectively. Also, the myelination in assay [2] (1 µM) was -19.1 (inactive); in assay [2] (5 µM), -10.7 (inactive).
